The nature of assay [1]: antimalarial activity against Dd2 strain (AID 2302;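 active means growth inhibition above 50% at the single 2 µM test dose, taken to imply half-maximal potency below 2 µM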;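 further: 0% = DMSO untreated growth and 100% = chloroquine plus artemisinin killed control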). Particulars: P. falciparum Dd2 in RBCs, LDH growth readout, 72 h; at 2 µM; active compounds read high.
Assay [2] in a line: human hepatoma cell viability loss – ATP luminescence, cytotoxicity control for P. falciparum antimalarial project, primary screen (AID 2303;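 active means inhibition above 50%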;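 further: 0% = DMSO wells and 100% = digitonin-killed cells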). The conditions noted are these: HepG2 viability, 24-48 h, at 10 µM, active compounds read high.
In assay [3] the target is L-lactate dehydrogenase (Plasmodium falciparum (isolate CDC / Honduras)) (UniProt Q27743). Description: PfLDH activity inhibition – cell lysate, 3D7 strain, counter-screen for P. falciparum growth inhibition project (AID 2304).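 Further: 0% = vehicle and 100% = reference inhibitor.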 Particulars: P. falciparum 3D7 crude extract, LDH APAD/NBT absorbance; at 2 µM; active compounds read high. (The purpose of a counterscreen is to sort out artefacts and off-target activity.)

Assay [4] is described as follows: inhibition of 3D7 malaria parasite growth – strain 3D7 (AID 2306).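 Further: 0% = DMSO wells and 100% = chloroquine plus artemisinin control wells.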 The conditions noted are these: P. falciparum 3D7 erythrocytic growth, LDH absorbance, 72 h; at 2 µM; active compounds read high.
The target of assay [5] is Calcium-dependent protein kinase 1 (Plasmodium falciparum (isolate 3D7)) (UniProt P62344). Nature of the assay: PfCDPK1 kinase inhibitors, biochemical, TCAMS library (AID 1159585; cut-off not given, nearly all actives have IC50 up to about 0.98 µM;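 further: inhibitors leave more ATP so luminescence rises with inhibition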). The conditions noted are these: recombinant PfCDPK1, Kinase-Glo ATP depletion luminescence. In general terms: In Kinase-Glo more light means more ATP remaining.
Assay [6] addresses Plasmodium falciparum protein kinase 6 (PK6, PF3D7_1337100) (UniProt Q8IDW1). Description: PfPK6 kinase inhibitors, biochemical, TCAMS library (AID 1159586). Particulars: recombinant PfPK6, Kinase-Glo ATP depletion luminescence.
Assay [7] has as its target Protein kinase 7 (PK7), Plasmodium falciparum 3D7 (PF3D7_0213400) (UniProt Q7YTF7). Nature of the assay: inhibition of Plasmodium PK7 catalytic activity – biochemical, TCAMS antimalarial set, Kinase-Glo luminescence (AID 1159587). The conditions noted are these: recombinant PfPK7, Kinase-Glo ATP depletion luminescence.
In assay [8] the target is Calcium-dependent protein kinase 4 (Plasmodium falciparum (isolate 3D7)) (UniProt Q8IBS5). Description: PfCDPK4 kinase inhibitors, biochemical, TCAMS library (AID 1159588; cut-off not given, nearly all actives have IC50 up to about 0.91 µM). Particulars: recombinant PfCDPK4, Kinase-Glo ATP depletion luminescence.

By inhibition is commonly meant the drop in the measured response relative to a control, in per cent.

SMILES strings stand for the structures. Unmarked numbers belong to inactive results. For part of these data: Entries with a potency or affinity are not part of this list. Calls of active or inactive are those of the source. Unless noted, how the calls were made is not given here.

Sequence of L-lactate dehydrogenase (Plasmodium falciparum (isolate CDC / Honduras)) (Q27743 whole entry, looked up): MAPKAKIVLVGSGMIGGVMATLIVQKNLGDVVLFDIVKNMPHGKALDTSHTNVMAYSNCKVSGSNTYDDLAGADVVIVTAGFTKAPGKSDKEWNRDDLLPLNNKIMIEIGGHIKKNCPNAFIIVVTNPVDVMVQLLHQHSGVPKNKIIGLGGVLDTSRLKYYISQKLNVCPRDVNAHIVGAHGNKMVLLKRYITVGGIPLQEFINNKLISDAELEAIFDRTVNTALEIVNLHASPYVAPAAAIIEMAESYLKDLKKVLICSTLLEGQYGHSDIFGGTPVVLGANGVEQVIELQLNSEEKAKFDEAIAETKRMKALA
Sequence of Calcium-dependent protein kinase 1 (Plasmodium falciparum (isolate 3D7)) (P62344 whole entry, looked up): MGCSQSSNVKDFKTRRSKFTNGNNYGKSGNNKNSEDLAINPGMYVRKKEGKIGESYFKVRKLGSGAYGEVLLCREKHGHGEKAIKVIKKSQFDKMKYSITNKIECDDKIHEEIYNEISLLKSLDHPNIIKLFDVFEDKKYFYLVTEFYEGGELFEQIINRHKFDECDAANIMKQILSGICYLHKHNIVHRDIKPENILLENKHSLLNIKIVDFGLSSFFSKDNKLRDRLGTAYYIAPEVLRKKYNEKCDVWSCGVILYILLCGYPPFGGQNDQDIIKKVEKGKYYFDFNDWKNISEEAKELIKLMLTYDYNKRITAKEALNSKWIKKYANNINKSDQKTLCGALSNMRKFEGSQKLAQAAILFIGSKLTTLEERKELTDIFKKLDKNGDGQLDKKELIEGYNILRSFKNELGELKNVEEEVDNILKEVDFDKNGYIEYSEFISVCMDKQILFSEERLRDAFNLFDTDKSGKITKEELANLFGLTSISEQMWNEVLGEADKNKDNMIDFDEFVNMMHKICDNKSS
Sequence of Protein kinase 7 (PK7), Plasmodium falciparum 3D7 (PF3D7_0213400) (Q7YTF7 1-343): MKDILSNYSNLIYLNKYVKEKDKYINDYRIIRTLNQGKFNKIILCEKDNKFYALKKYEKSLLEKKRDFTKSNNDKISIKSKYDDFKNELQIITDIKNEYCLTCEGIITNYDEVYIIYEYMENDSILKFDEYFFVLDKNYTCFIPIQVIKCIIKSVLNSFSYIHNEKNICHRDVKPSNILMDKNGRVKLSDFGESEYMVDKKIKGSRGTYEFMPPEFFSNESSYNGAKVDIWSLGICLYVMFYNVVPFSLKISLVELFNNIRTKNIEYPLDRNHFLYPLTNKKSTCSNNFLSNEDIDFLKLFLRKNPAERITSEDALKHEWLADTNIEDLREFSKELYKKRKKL
Sequence of Plasmodium falciparum protein kinase 6 (PK6, PF3D7_1337100) (Q8IDW1 1-305): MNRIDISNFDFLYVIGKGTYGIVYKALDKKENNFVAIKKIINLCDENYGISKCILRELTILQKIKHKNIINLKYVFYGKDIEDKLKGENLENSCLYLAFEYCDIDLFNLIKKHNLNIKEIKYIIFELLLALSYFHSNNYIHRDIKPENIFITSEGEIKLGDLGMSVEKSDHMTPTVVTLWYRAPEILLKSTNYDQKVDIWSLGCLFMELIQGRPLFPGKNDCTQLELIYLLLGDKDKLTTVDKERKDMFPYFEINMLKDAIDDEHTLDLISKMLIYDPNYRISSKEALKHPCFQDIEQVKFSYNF
Sequence of Calcium-dependent protein kinase 4 (Plasmodium falciparum (isolate 3D7)) (Q8IBS5 whole entry, looked up): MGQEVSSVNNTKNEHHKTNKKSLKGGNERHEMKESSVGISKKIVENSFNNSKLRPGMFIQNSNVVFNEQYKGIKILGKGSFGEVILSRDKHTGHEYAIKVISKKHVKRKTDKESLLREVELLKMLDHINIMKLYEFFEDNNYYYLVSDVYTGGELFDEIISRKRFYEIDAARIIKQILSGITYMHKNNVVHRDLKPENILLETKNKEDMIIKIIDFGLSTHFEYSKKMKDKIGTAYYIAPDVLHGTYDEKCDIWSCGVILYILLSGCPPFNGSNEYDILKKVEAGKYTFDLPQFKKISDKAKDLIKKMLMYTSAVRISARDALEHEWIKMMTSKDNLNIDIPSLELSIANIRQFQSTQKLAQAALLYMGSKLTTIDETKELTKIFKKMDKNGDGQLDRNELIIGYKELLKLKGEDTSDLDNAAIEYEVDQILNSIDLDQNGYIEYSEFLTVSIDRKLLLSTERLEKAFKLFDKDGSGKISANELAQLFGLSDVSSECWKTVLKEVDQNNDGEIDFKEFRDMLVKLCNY

`CS(=O)(=O)NCCCNCc1cccc(-c2ccc(-c3nc4ccc(C(F)(F)F)cc4[nH]3)cc2)c1`: the growth inhibition in assay [1] is 85% (active); in assay [4] it was 100% (active). The values for the inhibition in assay [2] and in assay [3] were 17% and -4%, respectively. For the same compound, the outcome in assay [5], in assay [6], in assay [7] and in assay [8] was inactive.
On to `Cc1cc(NC(=O)c2cccs2)ccc1OC1CCN(Cc2ccc(F)cc2)C1` (configuration not stated), for which the values for the growth inhibition in assay [1] and in assay [4] were 92% (active) and 95% (active), respectively. For the same compound, the inhibition in assay [2] and in assay [3] was 0% each time. Also, the result in assay [5], in assay [6], in assay [7] and in assay [8] was inactive.
With `Nc1cc(-c2cccc(Cl)c2)nn1-c1ccnc2cc(Cl)ccc12`, the growth inhibition in assay [1] was 33%; in assay [4] it was 99% (active). The results for the inhibition in assay [2] and in assay [3] were -3% and -2%, respectively. In addition, the result in assay [5], in assay [6], in assay [7] and in assay [8] was inactive.
As for `COc1ccccc1CCNc1nc(C)cc(N[C@@H](Cc2ccccc2)C(=O)NCCCOC(C)C)n1`, the growth inhibition was 32% in assay [1] and 99% (active) in assay [4]. Besides, the inhibition is 10% in assay [2] and -1% in assay [3]. Moreover, the outcome in assay [5], in assay [6], in assay [7] and in assay [8] was inactive.
For `Clc1ccc(CNc2ccnc(NCc3cccnc3N3CCCC3)n2)c(Cl)c1`, the growth inhibition is 53% (active) in assay [1] and 85% (active) in assay [4]. The inhibition in assay [2] was 37%; in assay [3] it was -5%. Moreover, the result in assay [5], in assay [6], in assay [7] and in assay [8] was inactive.
For `CN(C)c1cc(NC(=O)Nc2ccccc2)c2ccccc2n1`, the growth inhibition in assay [1] is 98% (active); in assay [4], 101% (active). Also, the inhibition in assay [2] was 11%; in assay [3] it was -5%. In addition, the outcome in assay [5], in assay [6], in assay [7] and in assay [8] was inactive.
Take `COc1ccc2nccc([C@@H](O)CN3CCC(NC(=O)C(c4ccsc4)N4CCN(c5ccccc5)CC4)CC3)c2c1` (some centres not stated): the values for the growth inhibition in assay [1] and in assay [4] were 17% and 95% (active), respectively. The results for the inhibition in assay [2] and in assay [3] were 24% and -8%, respectively. Further, the result in assay [5], in assay [6], in assay [7] and in assay [8] was inactive.
Consider `CCOC(=O)c1[nH]c(-c2ccccc2)nc1-n1nc(C)cc1C`, for which the growth inhibition in assay [1] is 9%; in assay [4], 92% (active). Besides, the figures for the inhibition in assay [2] and in assay [3] were 7% and 2%, respectively. Further, the outcome in assay [5], in assay [6], in assay [7] and in assay [8] was inactive.
Consider `CC(C)C[C@H](NC(=O)c1cc(-c2ccc(C(C)(C)C)cc2)no1)C(=O)O` (tested in a mixture with another compound), for which the growth inhibition was 6% in assay [1] and 95% (active) in assay [4]. Further, the inhibition in assay [2] is 3%; in assay [3] it was -3%. In addition, the outcome in assay [5], in assay [6], in assay [7] and in assay [8] was inactive.
In the case of `O=S1(=O)C=C(c2ccccc2)CC1`, the growth inhibition in assay [1] was 44%; in assay [4], 97% (active). For the same compound, the inhibition in assay [2] is 57% (active); in assay [3] it was -1%. Besides, the result in assay [5], in assay [6], in assay [7] and in assay [8] was inactive.
On to `CC[C@H](C)CNC(=O)c1ccnc(-c2cccc(CN(C)C3CCN(C)CC3)c2)c1`, for which the figures for the growth inhibition in assay [1] and in assay [4] were 33% and 100% (active), respectively. Besides, the results for the inhibition in assay [2] and in assay [3] were -19% and -1%, respectively. Moreover, the outcome in assay [5], in assay [6], in assay [7] and in assay [8] was inactive.
As to `Cc1ccc(/C=C/C(=O)NC2CCC(N3CCC(c4ccccc4C)CC3)CC2)cc1C` (configuration not stated), the growth inhibition in assay [1] is 43%; in assay [4], 100% (active). Moreover, the inhibition in assay [2] is 12%; in assay [3], -3%. For the same compound, the result in assay [5], in assay [6], in assay [7] and in assay [8] was inactive.
`Cc1oc(-c2ccccc2)nc1CCOc1ccc(C[C@H](Nc2ccccc2C(=O)c2ccccc2)C(=O)NCc2ccccn2)cc1`: the growth inhibition in assay [1] is 54% (active); in assay [4], 88% (active). Moreover, the inhibition is -2% in assay [2] and -1% in assay [3]. In addition, the outcome in assay [5], in assay [6], in assay [7] and in assay [8] was inactive.
Take `CCN(CC)CCN(Cc1ccc(-c2ccc(C(F)(F)F)cc2)cc1)C(=O)Cn1c(CCc2ccc(F)c(F)c2)nc(=O)c2ccccc21`: the growth inhibition in assay [1] is 62% (active); in assay [4] it was 99% (active). Also, the inhibition was 31% in assay [2] and 3% in assay [3]. The outcome in assay [5], in assay [6], in assay [7] and in assay [8] was inactive.
Take `OCCN1CCN(Cc2ccc(-c3cccc(-c4nc5ccccc5[nH]4)c3)cc2)CC1`: the growth inhibition was 16% in assay [1] and 96% (active) in assay [4]. The inhibition is 32% in assay [2] and 6% in assay [3]. Also, the result in assay [5], in assay [6], in assay [7] and in assay [8] was inactive.
In the case of `C[C@H](NC(=O)c1c(CN2CCC(N3CCCCC3=O)CC2)c(-c2cccs2)nc2ccccc12)C1CCCCC1`, the growth inhibition was 73% (active) in assay [1] and 91% (active) in assay [4]. Also, the inhibition in assay [2] is 8%; in assay [3] it was 2%. In addition, the outcome in assay [5], in assay [6], in assay [7] and in assay [8] was inactive.
As for `O=C(Nc1ccc(CCNCc2ccccc2)cc1)Nc1ccc(OC(F)(F)F)cc1`, the growth inhibition in assay [1] was 22%; in assay [4], 102% (active). For the same compound, the inhibition in assay [2] and in assay [3] was -2% in each case. For the same compound, the outcome in assay [5], in assay [6], in assay [7] and in assay [8] was inactive.
As for `COc1ccc(CC(=O)NC(CCCN2CCC(c3ccccc3)CC2)c2ccc(Cl)c(Cl)c2)cc1OC` (configuration not stated), the growth inhibition in assay [1] is 57% (active); in assay [4] it was 82% (active). For the same compound, the inhibition was 28% in assay [2] and -7% in assay [3]. Moreover, the result in assay [5], in assay [6], in assay [7] and in assay [8] was inactive.
For the compound `CCn1ccc2c(N3CCCC3=O)cc(C(=O)N[C@@H](Cc3ccccc3)[C@H](O)CNC(C)(C)CCCC(C)C)cc21`, the growth inhibition in assay [1] is 98% (active); in assay [4] it was 96% (active). In addition, the inhibition is 11% in assay [2] and -3% in assay [3]. Besides, the result in assay [5], in assay [6], in assay [7] and in assay [8] was inactive.
As to `CC(C)(O)CC(C)(C)c1cc(Cl)ccc1O`, the growth inhibition is 1% in assay [1] and 96% (active) in assay [4]. Besides, the inhibition was 5% in assay [2] and 7% in assay [3]. The result in assay [5], in assay [6], in assay [7] and in assay [8] was inactive.
Consider `N#Cc1cncc(-c2nc3c(N4CCC(N5CCCC5)CC4)cccc3n2CCNCc2ccccc2)c1`, for which the growth inhibition in assay [1] is 58% (active); in assay [4] it was 100% (active). Moreover, the inhibition in assay [2] was 3%; in assay [3], -2%. The outcome in assay [5], in assay [6], in assay [7] and in assay [8] was inactive.
Consider `O=C(NCc1ccccn1)C(c1cc2ccccc2o1)N1CCN(C(c2ccccc2)c2ccccc2)CC1` (configuration not stated), for which the growth inhibition was 68% (active) in assay [1] and 95% (active) in assay [4]. For the same compound, the inhibition was 17% in assay [2] and 0% in assay [3]. The result in assay [5], in assay [6], in assay [7] and in assay [8] was inactive.
As to `O=C(CC1SC(N2N=C(c3cccs3)CC2c2ccccc2)=NC1=O)Nc1ccccc1F` (configuration not stated), the growth inhibition is 76% (active) in assay [1] and 87% (active) in assay [4]. Besides, the inhibition in assay [2] was 9%; in assay [3] it was -2%. The result in assay [5], in assay [6], in assay [7] and in assay [8] was inactive.
`Oc1ccc2ccccc2c1CNCCC1CCCCC1`: the growth inhibition in assay [1] and in assay [4] was 99% (active) in each case. In addition, the results for the inhibition in assay [2] and in assay [3] were 16% and 5%, respectively. Further, the outcome in assay [5], in assay [6], in assay [7] and in assay [8] was inactive.
